Out of some 5,500 compounds screened, about 2,000 (36%) were called active. About 18% were inconclusive and are not listed. No stated cut-off is given here; in the data, active means normalized growth mostly below about 0.91 (no sharp cut-off); inconclusive means no clear call, values can overlap the other calls; inactive means mostly above about 0.92. The list shows a part of the results.
Test: chemical genetic growth profiling, strain panel (AID 1159580);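 further: tested at 20 µM; growth read once vehicle control cultures reached saturation at 30 °C; 1 = growth at the plate median or of vehicle wells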
Settings: S. cerevisiae deletion strains, growth OD
[1] = locus YAR019C, strain CDC15, stronger effect = lower value
[2] = locus YBL105C, strain PKC1, stronger effect = lower value
[3] = locus YBR135W, strain CKS1, stronger effect = lower value
[4] = locus YBR136W, strain MEC1, stronger effect = lower value
[5] = locus YBR160W, strain CDC28, stronger effect = lower value
[6] = locus YDL017W, strain CDC7, stronger effect = lower value
[7] = locus YDL028C, strain MPS1, stronger effect = lower value
[8] = locus YDL101C, strain DUN1, stronger effect = lower value
[9] = locus YDL108W, strain KIN28, stronger effect = lower value
[10] = locus YDL132W, strain cdc53, stronger effect = lower value
[11] = locus YDL214C, strain PRR2, stronger effect = lower value
[12] = locus YDR052C, strain DBF4, stronger effect = lower value
[13] = locus YDR054C, strain cdc34, stronger effect = lower value
[14] = locus YDR226W, strain ADK1, stronger effect = lower value
[15] = locus YDR477W, strain SNF1, stronger effect = lower value
[16] = locus YER123W, strain YCK3, stronger effect = lower value
[17] = locus YER133W, strain GLC7, stronger effect = lower value
[18] = locus YFL009W, strain cdc4, stronger effect = lower value
[19] = locus YFL029C, strain CAK1, stronger effect = lower value
[20] = locus YFR003C, strain YPI1, stronger effect = lower value
[21] = locus YFR019W, strain FAB1, stronger effect = lower value
[22] = locus YFR028C, strain CDC14, stronger effect = lower value
[23] = locus YGR040W, strain KSS1, stronger effect = lower value
[24] = locus YGR052W, strain FMP48, stronger effect = lower value
[25] = locus YGR092W, strain DBF2, stronger effect = lower value
[26] = locus YHR030C, strain SLT2, stronger effect = lower value
[27] = locus YHR079C, strain IRE1, stronger effect = lower value
[28] = locus YHR082C, strain KSP1, stronger effect = lower value
[29] = locus YHR205W, strain SCH9, stronger effect = lower value
[30] = locus YIL147C, strain SLN1, stronger effect = lower value
[31] = locus YJL095W, strain BCK1, stronger effect = lower value
[32] = locus YJL128C, strain PBS2, stronger effect = lower value
[33] = locus YJL157C, strain FAR1, stronger effect = lower value
[34] = locus YJR016C, strain ILV3, stronger effect = lower value
[35] = locus YJR066W, strain TOR1 (second series), stronger effect = lower value
[36] = locus YJR066W, strain TOR1, stronger effect = lower value
[37] = locus YKL048C, strain ELM1, stronger effect = lower value
[38] = locus YKL067W, strain YNK1, stronger effect = lower value
[39] = locus YKL101W, strain HSL1, stronger effect = lower value
[40] = locus YKL193C, strain SDS22, stronger effect = lower value
[41] = locus YKL203C, strain TOR2, stronger effect = lower value
[42] = locus YLR113W, strain HOG1, stronger effect = lower value
[43] = locus YLR133W, strain CKI1, stronger effect = lower value
[44] = locus YLR403W, strain SFP1, stronger effect = lower value
[45] = locus YML070W, strain DAK1, stronger effect = lower value
[46] = locus YMR001C, strain CDC5, stronger effect = lower value
[47] = locus YMR205C, strain PFK2 (second series), stronger effect = lower value
[48] = locus YMR277W, strain FCP1, stronger effect = lower value
[49] = locus YNL006W, strain LST8, stronger effect = lower value
[50] = locus YNL020C, strain ARK1, stronger effect = lower value
[51] = locus YNL161W, strain CBK1, stronger effect = lower value
[52] = locus YNL183C, strain NPR1, stronger effect = lower value
[53] = locus YNL207W, strain RIO2, stronger effect = lower value
[54] = locus YNL222W, strain SSU72, stronger effect = lower value
[55] = locus YNL307C, strain MCK1 (second series), stronger effect = lower value
[56] = locus YOL078W, strain AVO1, stronger effect = lower value
[57] = locus YOL136C, strain PFK27, stronger effect = lower value
[58] = locus YOR061W, strain CKA2, stronger effect = lower value
[59] = locus YOR119C, strain RIO1, stronger effect = lower value
[60] = locus YOR231W, strain MKK1, stronger effect = lower value
[61] = locus YOR329C, strain SCD5, stronger effect = lower value
[62] = locus YPL031C, strain PHO85, stronger effect = lower value
[63] = locus YPL153C, strain RAD53, stronger effect = lower value
[64] = locus YPL204W, strain HRR25, stronger effect = lower value
[65] = locus YPL209C, strain IPL1, stronger effect = lower value
[66] = locus YPL256C, strain CLN2, stronger effect = lower value
[67] = locus YPR025C, strain CCL1, stronger effect = lower value
[68] = locus YPR106W, strain ISR1, stronger effect = lower value
[69] = locus YPR111W, strain DBF20, stronger effect = lower value
[70] = strain NNK1, stronger effect = lower value
[71] = strain TSCII, stronger effect = lower value

Measured: normalized growth

Cc1nc(C(F)(F)F)c(C(=O)O/N=C(/N)c2ccc(Cl)cc2)s1
inactive: [1] 0.98 | [2] 0.975 | [3] 0.98 | [4] 0.968 | [5] 0.983 | [6] 0.988 | [7] 0.974 | [8] 0.994 | [9] 0.98 | [10] 0.997 | [11] 0.967 | [12] 0.988 | [13] 1 | [14] 0.991 | [15] 0.942 | [16] 0.92 | [17] 0.942 | [18] 0.974 | [19] 0.983 | [20] 0.982 | [21] 0.938 | [22] 0.98 | [23] 0.941 | [24] 0.952 | [25] 0.933 | [26] 0.999 | [27] 0.83 | [28] 1.14 | [29] 0.921 | [30] 0.978 | [31] 0.818 | [32] 0.978 | [33] 0.952 | [34] 0.984 | [35] 0.926 | [36] 1.06 | [37] 1 | [38] 0.974 | [39] 0.983 | [40] 0.954 | [41] 1.03 | [43] 0.948 | [44] 0.905 | [45] 0.939 | [46] 0.973 | [47] 0.941 | [48] 0.974 | [49] 0.985 | [50] 0.945 | [51] 0.984 | [52] 0.876 | [53] 0.972 | [54] 0.977 | [55] 0.963 | [56] 0.97 | [57] 0.946 | [58] 0.948 | [59] 0.983 | [60] 0.831 | [61] 0.974 | [62] 0.947 | [63] 0.937 | [64] 0.921 | [65] 0.982 | [67] 0.993 | [68] 0.987 | [69] 0.976 | [70] 0.995 | [71] 0.974
active: [42] 0.79 | [66] 0.795

CCC1CCC(C)N(C(=S)Nc2ccc(Br)cc2C)C1 (stereo not drawn)
inactive: [1] 0.965 | [2] 0.976 | [3] 0.955 | [4] 0.971 | [5] 0.953 | [6] 0.966 | [7] 0.961 | [8] 0.958 | [9] 0.96 | [10] 0.956 | [11] 0.987 | [12] 0.969 | [13] 0.953 | [14] 0.963 | [15] 0.955 | [16] 0.936 | [17] 0.961 | [18] 0.956 | [19] 0.963 | [20] 0.978 | [21] 0.995 | [22] 0.967 | [23] 0.963 | [24] 1.11 | [25] 0.964 | [27] 0.979 | [28] 1.05 | [29] 0.993 | [30] 0.968 | [31] 0.913 | [32] 0.927 | [33] 0.986 | [34] 0.964 | [35] 1.01 | [36] 0.987 | [37] 0.956 | [38] 1 | [39] 0.95 | [40] 0.951 | [41] 1.05 | [42] 0.924 | [43] 0.98 | [44] 0.992 | [45] 0.958 | [46] 0.961 | [47] 0.973 | [48] 0.962 | [49] 0.966 | [50] 0.974 | [51] 0.948 | [52] 0.967 | [53] 0.957 | [54] 0.963 | [55] 0.948 | [56] 0.959 | [57] 0.964 | [58] 0.948 | [59] 1.08 | [60] 0.957 | [61] 0.968 | [62] 0.968 | [63] 0.955 | [64] 0.969 | [65] 0.967 | [66] 0.906 | [67] 0.959 | [68] 0.978 | [69] 0.979 | [70] 0.962 | [71] 0.95
active: [26] 0.84

CCCC1c2ccsc2CCN1C(=S)Nc1ccc(Cl)cc1Cl (stereo not drawn)
inactive: [1] 0.969 | [2] 0.971 | [3] 0.983 | [4] 0.972 | [5] 0.984 | [6] 0.973 | [7] 0.971 | [8] 0.984 | [9] 0.987 | [10] 0.98 | [11] 0.984 | [12] 0.981 | [13] 0.962 | [14] 0.968 | [15] 0.974 | [16] 0.952 | [17] 0.968 | [18] 0.971 | [19] 0.967 | [20] 0.975 | [21] 0.986 | [22] 0.963 | [23] 0.959 | [24] 1 | [25] 0.946 | [26] 0.922 | [27] 0.975 | [28] 0.987 | [29] 0.878 | [30] 0.973 | [31] 0.961 | [32] 0.946 | [33] 0.981 | [34] 0.972 | [35] 0.946 | [36] 0.981 | [37] 0.975 | [38] 0.97 | [39] 0.964 | [40] 0.969 | [41] 1.02 | [42] 0.897 | [43] 0.974 | [44] 0.931 | [45] 0.944 | [46] 0.977 | [47] 0.968 | [48] 0.977 | [49] 0.991 | [50] 0.986 | [51] 0.98 | [52] 0.966 | [53] 0.97 | [54] 0.976 | [55] 0.973 | [56] 0.974 | [57] 0.958 | [58] 0.964 | [59] 1.02 | [60] 0.978 | [61] 0.974 | [62] 0.966 | [63] 0.971 | [64] 0.985 | [65] 0.974 | [66] 0.932 | [67] 0.983 | [68] 0.973 | [69] 0.959 | [70] 0.965 | [71] 0.959
